± gives the standard deviation of the averaged measurements. Whole data set: some 33,000 sequences, median “E-score (rank enrichment, -0.5 to 0.5)” near -0.0075, cut for the highest 2% near 0.23. Many of the other results were omitted from the sample, so the highest values are more common in it than they were.

In this experiment the test system is WT Max(13-93) synthetic (M65Nle). As to the kind of experiment: PBM 8-mer E-score (E-score (rank enrichment, -0.5 to 0.5)); higher = stronger preferential binding. As to the method:
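Protein binding microarray (universal PBM chip covering all 10-mers in fixed probe flanks) with chemically synthesized human Max(13-93) bHLH-LZ analogs (not full-length Max) bearing noncanonical residues (hArg, Tha, Aib, Nle at 65) and aromatic Cys staples. Read-out per 8-mer (and its reverse complement): E-score (rank-based enrichment, -0.5 to 0.5) and Z-score of median probe intensity.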
ATGTTAAC: the “PBM 8-mer E-score” value is 0.291 ± 0.035.

On to AGATGTTG, for which the “PBM 8-mer E-score” value was -0.133 ± 0.11.

Turning to CAAGCATA, the “PBM 8-mer E-score” value is 0.104 ± 0.034.

Take GTATATGA: the “PBM 8-mer E-score” value was 0.266 ± 0.019.

For GACCGATA, the “PBM 8-mer E-score” value is -0.0238 ± 0.067.

GTGTGATA: the “PBM 8-mer E-score” value was 0.161 ± 0.094.

With AGGAGGTA, the “PBM 8-mer E-score” value was -0.168 ± 0.047.

Take TTATTGAA: the “PBM 8-mer E-score” value worked out at 0.254 ± 0.0091.

In the case of GTGTGAAA, the “PBM 8-mer E-score” value is 0.1684 ± 0.00099.

For GCATGGCC, the “PBM 8-mer E-score” value was found to be 0.0853 ± 0.066.

Consider ACTTGGCT, for which the “PBM 8-mer E-score” value amounted to -0.128 ± 0.062.

As to TCGTGTAA, the “PBM 8-mer E-score” value was found to be 0.1 ± 0.05.

As for ACGGTCCA, the “PBM 8-mer E-score” value was -0.222 ± 0.021.

Turning to TCTTGGAA, the “PBM 8-mer E-score” value stood at -0.078 ± 0.026.

Regarding CCCGTGTC, the “PBM 8-mer E-score” value is 0.0152 ± 0.049.

CGCGCAAG: the “PBM 8-mer E-score” value is -0.09 ± 0.021.

With ATGATCGC, the “PBM 8-mer E-score” value is -5e-06 ± 0.043.

For the sequence AAAAAATA, the “PBM 8-mer E-score” value stood at 0.246 ± 0.022.

In the case of ATATACAC, the “PBM 8-mer E-score” value is 0.161 ± 0.055.

As to AGTATAAT, the “PBM 8-mer E-score” value was found to be 0.259 ± 0.07.

For TACATGAA, the “PBM 8-mer E-score” value was 0.11 ± 0.053.

Take ACGCGTGC: the “PBM 8-mer E-score” value is 0.244 ± 0.02.

On to CCTCCCAA, for which the “PBM 8-mer E-score” value was 0.0602 ± 0.2.

As to GACAATAC, the “PBM 8-mer E-score” value came out at 0.202 ± 0.02.

As for AACGTTCT, the “PBM 8-mer E-score” value was 0.0268 ± 0.08.

ACGTGCAG: the “PBM 8-mer E-score” value worked out at 0.325 ± 0.063.

On to ACACGCGC, for which the “PBM 8-mer E-score” value was 0.259 ± 0.026.

Take CGGTCCAA: the “PBM 8-mer E-score” value is -0.19 ± 0.19.

In the case of ACCAAAGA, the “PBM 8-mer E-score” value was found to be 0.003 ± 0.046.

As to AATTATAG, the “PBM 8-mer E-score” value worked out at 0.279 ± 0.07.

For the sequence CCAAACAC, the “PBM 8-mer E-score” value worked out at 0.242 ± 0.076.

Turning to AGTTTGTA, the “PBM 8-mer E-score” value was 0.074 ± 0.022.

GAAAACAA: the “PBM 8-mer E-score” value was 0.206 ± 0.059.

Take AATGGGAA: the “PBM 8-mer E-score” value was 0.0482 ± 0.059.

With AGGCGCTG, the “PBM 8-mer E-score” value is -0.0811 ± 0.026.

With GTATGCAC, the “PBM 8-mer E-score” value came out at 0.1415 ± 0.00096.

Turning to CGCGGACA, the “PBM 8-mer E-score” value worked out at -0.102 ± 0.039.

Consider ACGTGAGT, for which the “PBM 8-mer E-score” value worked out at 0.327 ± 0.035.

As for ATGTTATA, the “PBM 8-mer E-score” value was determined as 0.235 ± 0.069.

For the sequence CGCCACGA, the “PBM 8-mer E-score” value is -0.137 ± 0.15.

As to ATCCTAAC, the “PBM 8-mer E-score” value was determined as 0.133 ± 0.071.

Take CTTGAAAA: the “PBM 8-mer E-score” value was 0.0938 ± 0.0069.

As for TGTTTAAA, the “PBM 8-mer E-score” value was 0.252 ± 0.09.

On to CCGCGTAA, for which the “PBM 8-mer E-score” value was -0.0539 ± 0.056.

Consider ATACCAAA, for which the “PBM 8-mer E-score” value is 0.124 ± 0.029.

With CTATACAG, the “PBM 8-mer E-score” value is 0.0775 ± 0.017.

For the sequence CTTTGAAA, the “PBM 8-mer E-score” value is 0.0996 ± 0.023.

For the sequence CCATGTAC, the “PBM 8-mer E-score” value turned out to be 0.0683 ± 0.0021.

In the case of AAAACAAC, the “PBM 8-mer E-score” value was -0.0511 ± 0.034.

As for AATAGGTA, the “PBM 8-mer E-score” value is 0.195 ± 0.0039.

For the sequence GCAGTGAA, the “PBM 8-mer E-score” value turned out to be 0.0345 ± 0.11.

As for GGCGTTTA, the “PBM 8-mer E-score” value was determined as 0.0435 ± 0.017.

AACAATAC: the “PBM 8-mer E-score” value came out at 0.236 ± 0.036.

With TACGTGAA, the “PBM 8-mer E-score” value was determined as 0.0446 ± 0.099.

As for CCCACGCA, the “PBM 8-mer E-score” value is -0.00155 ± 0.1.

In the case of CCAGCGGA, the “PBM 8-mer E-score” value was -0.175 ± 0.022.

Regarding CTACCCGC, the “PBM 8-mer E-score” value was -0.143 ± 0.13.

On to CCCCCATC, for which the “PBM 8-mer E-score” value was 0.0485 ± 0.11.

Regarding AAATTATA, the “PBM 8-mer E-score” value was found to be 0.237 ± 0.0041.

For CAACATGG, the “PBM 8-mer E-score” value was 0.171 ± 0.018.

Turning to ATCTAATG, the “PBM 8-mer E-score” value is -0.0696 ± 0.071.

Take ATCACATA: the “PBM 8-mer E-score” value is 0.175 ± 0.13.

As to CCCTCCTA, the “PBM 8-mer E-score” value stood at 0.0972 ± 0.061.

Take CCGGCAAC: the “PBM 8-mer E-score” value was -0.301 ± 0.024.

Consider GATCAAGA, for which the “PBM 8-mer E-score” value amounted to -0.00477 ± 0.11.

Regarding TATGAATA, the “PBM 8-mer E-score” value amounted to 0.151 ± 0.12.

CTTAACAC: the “PBM 8-mer E-score” value amounted to 0.135 ± 0.068.

For CTATTACC, the “PBM 8-mer E-score” value was -0.0563 ± 0.029.

Take AGAGACCG: the “PBM 8-mer E-score” value was -0.14 ± 0.044.

For ATAAATTG, the “PBM 8-mer E-score” value is 0.0667 ± 0.085.

Take ATAGCCTG: the “PBM 8-mer E-score” value worked out at -0.155 ± 0.11.

Turning to CACGAGGG, the “PBM 8-mer E-score” value turned out to be 0.1535 ± 0.0012.

Consider GCATGTTA, for which the “PBM 8-mer E-score” value was 0.266 ± 0.075.

As to CAATAAAA, the “PBM 8-mer E-score” value came out at 0.29 ± 0.011.

Regarding CACGTGTA, the “PBM 8-mer E-score” value stood at 0.4825 ± 0.0012.

In the case of AAGTATAT, the “PBM 8-mer E-score” value is 0.0964 ± 0.13.

For the sequence CTCGAATA, the “PBM 8-mer E-score” value was -0.174 ± 0.064.

In the case of CTATAACA, the “PBM 8-mer E-score” value turned out to be 0.129 ± 0.045.

On to ACAAAATA, for which the “PBM 8-mer E-score” value was 0.209 ± 0.054.

Take ACGTAAAT: the “PBM 8-mer E-score” value is 0.0493 ± 0.0072.

With TATATAGA, the “PBM 8-mer E-score” value was found to be 0.104 ± 0.084.

As to AAACGTGA, the “PBM 8-mer E-score” value was determined as 0.146 ± 0.13.

Regarding GAAAACGA, the “PBM 8-mer E-score” value was 0.0526 ± 0.057.

On to CCAACTCG, for which the “PBM 8-mer E-score” value amounted to -0.00075 ± 0.037.

For AACGCAGC, the “PBM 8-mer E-score” value amounted to -0.1 ± 0.048.

On to CGCAGGCA, for which the “PBM 8-mer E-score” value turned out to be -0.131 ± 0.12.

For ATATATCC, the “PBM 8-mer E-score” value came out at 0.237 ± 0.064.

Take CGCTTCCG: the “PBM 8-mer E-score” value turned out to be -0.206 ± 0.041.

(Values after the supplement of paper PMC12636033.)
